# Sampled rows, rich in hits. Any-hit rate of the full collection: about 3.7%.
# WRN helicase inh – inhibitors of human WRN helicase; Q14191; WRN helicase unwinding, fluorescent forked duplex, kinetic; Potency, µM (titrated, usually from 114 µM), for the others: at the highest dose activity change, negative = inhibition, most hits filed as inhibitors; 360,000 compounds, 0.46% hits; AID 651768; note: potency is the fitted concentration of half-maximal effect; % is set by controls: 0 for no effect and ±100 for the full control effect; nearly all actives have a fitted effect of over 55% in size
#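 Fluorescence dequenching readout, ex 525 nm/em 598 nm, kinetic mode: forked duplex DNA (100 nM final) with adjacent fluorophore and quencher unwound by WRN (20 nM final) with 2 mM ATP. Compound preincubation 15 min, room temperature.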
# TCR activator – activators of T cell receptors; primary human leukocytes, anti-CD3, IL-2 HTRF, 48 h; Potency, µM (series often up to 9.22 µM), without a hit: top-dose activation of IL-2 secretion, hits mostly activators; 330,000 tested, under 10 active; AID 504894; note: % of control where 0% means no effect
#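 Primary human leukocytes were stimulated with a-CD3 beads plus compounds for 48 hr without co-stimulation; secreted IL-2 was quantified by HTRF using a-IL-2-K (europium cryptate) and a-IL-2-d2, excited at 320nm with acceptor emission read at 665nm.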
# PI5P4K alpha inh – PI5P4K alpha (human) kinase inhibition | AID 652105 | P48426 | 330,000 compounds, 1.2% hits | max response, % | PI5P4Kalpha enzyme, ADP-Glo luminescence, 60 min; stronger effect = lower value; active = max response of -50% or lower; inconclusive = between -30% and -50%; inactive = -30% or higher; note: value at the top dose of about 77 µM; % is set by controls: 0 for no effect and ±100 for the full control effect
# Target sequence (P48426 whole entry, looked up): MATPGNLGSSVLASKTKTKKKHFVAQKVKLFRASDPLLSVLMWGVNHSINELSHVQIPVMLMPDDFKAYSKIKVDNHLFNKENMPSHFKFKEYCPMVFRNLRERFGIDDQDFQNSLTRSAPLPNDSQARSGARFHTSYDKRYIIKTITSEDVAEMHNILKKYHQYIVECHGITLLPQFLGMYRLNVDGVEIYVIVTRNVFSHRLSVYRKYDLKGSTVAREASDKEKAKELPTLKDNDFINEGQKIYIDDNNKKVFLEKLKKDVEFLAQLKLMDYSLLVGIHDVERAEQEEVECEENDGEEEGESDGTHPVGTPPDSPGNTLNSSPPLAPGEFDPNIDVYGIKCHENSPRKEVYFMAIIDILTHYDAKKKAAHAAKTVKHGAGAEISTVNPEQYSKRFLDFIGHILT
#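 Quantitative HTS of the MLSMR library against PI5P4Kalpha with substrate. ATP added last at 5 microM final; room temperature, 60 minutes. Remaining ATP depleted, ADP converted and read as luminescence.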
# FEN1 inhibitor – inhibitors of human flap endonuclease 1. Recombinant FEN1 flap cleavage, fluorescence, 15 min. 390,000 compounds, 0.35% hits. P39748. Potency, µM (series often up to 114 µM), for the others: top-dose activity change, negative = inhibition, hits mostly inhibitors; note: potency is the fitted concentration of half-maximal effect; % is set by controls: 0 for no effect and ±100 for the full control effect; nearly all actives have a fitted effect of over 65% in size
#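 FEN1 at 10 nM, compound pretreatment for 15 min (room temperature), 50 nM final substrate to initiate; endpoint reads at 0 and 15 min; DMSO-only plates used as vehicle background.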
# PLK1 PBD inh – blocks phosphopeptide binding to human PLK1 polo-box domain. Potency, µM, for inactives: max response, negative = inhibition, usual class: inhibitors. 360,000 compounds, 2.8% hits. P53350. Plk1 PBD binding of FITC phosphopeptide, fluorescence polarization; note: potency is the fitted concentration of half-maximal effect; series mostly up to about 57 µM; % is set by controls: 0 for no effect and ±100 for the full control effect; nearly all actives have a fitted effect of over 65% in size
# VDR inhibitor – blocks the human vitamin D receptor; P11473; VDR-SRC2-3 peptide fluorescence polarization, 2 h; Potency, µM, without a hit: max response, negative = inhibition, actives largely listed as inhibitors; 400,000 compounds, 0.93% hits; AID 504847; note: potency is the fitted concentration of half-maximal effect; % is set by controls: 0 for no effect and ±100 for the full control effect
#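 Measured by FP: displacement of SRC2-3 coactivator peptide from VDR by library compounds, following a two-hour ambient incubation.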
# An asterisk follows results filed as active; ? = inconclusive; / = no result shown; [ ] = another dose, or the depositor's remark. Unless noted, calls come from the whole dose curve; as a rule, active = well fitted curve in the direction sought with a large enough effect; inconclusive = small, poorly fitted or top-dose-only effect, or another doubt; inactive = no such curve, though single readings can be large; an effect the other way counts as inactive or inconclusive.
SMILES,WRN helicase inh,TCR activator,PI5P4K alpha inh,FEN1 inhibitor,PLK1 PBD inh,VDR inhibitor
O=C(O)c1c2cc(Br)ccc2nc2[nH]c(=O)[nH]c(=O)c12,0%,-2%,-11,-4%,-4%,-8%
COc1ccc([C@H]2CC(=O)C=C(/C=C/Cc3ccccc3)C2)cc1,-16%,5%,1,-18%,-15%,79µM*
COc1ccc(C(=O)/C=C2\C(=O)Nc3ccc(Br)cc32)cc1,?,-17%,2,-7%,?,?
C/C(=C(/CCO)SSC[C@@H]1CCCO1)N(C=O)Cc1cnc(C)nc1N,/,/,/,/,/,14µM*
Nc1ccc(-c2nc3nc(N)nc(N)c3nc2-c2ccc(N)cc2)cc1,-26%,4%,-51*,-35%,-13%,-9%
O=S(=O)(Nc1ccc(F)c(Cl)c1)c1ccc(Br)s1,/,/,/,-10%,/,-10%
COc1ccc(N2CCN(C(=O)c3cn(Cc4ccccc4)nc3-c3cccnc3)CC2)cc1,5%,-2%,0,-7%,-9%,2%
CC(C)(C)C1CCc2c(C(=O)NNC(=O)/C=C/C(=O)O)csc2C1 (configuration not stated),-8%,-10%[46.1 µM],-69*,0%,-13%,-18%
Cc1ccc(-c2csc3ncnc(Sc4nnnn4C4CC4)c23)cc1,/,/,/,-17%,/,/
CCOc1ccccc1NC(=O)COC(=O)CNS(=O)(=O)c1ccc(C)cc1,9%,-2%,-11,-3%,-9%,-5%
Cc1cc(C)c(-c2csc(-c3cc4ccccc4oc3=O)n2)cc1C,/,/,/,-9%,/,-16%
COc1ccccc1N1CCN(c2ccc(=O)n(CC(=O)NCc3ccc(F)cc3)n2)CC1,/,/,/,16%,/,9%
O=[N+]([O-])c1cc(-c2ncccn2)c([N+](=O)[O-])s1,-28%,-1%,?,-32%,2.7µM*,35µM*
C=CCn1cccc(C(=O)Nc2cc(OC)c(OC)c(OC)c2)c1=O,-25%,1%,?,2%,21µM*,-14%
O=C1/C(=C\c2ccc(Cl)c(Cl)c2)CN(C(=O)CCN2CCOCC2)C/C1=C/c1ccc(Cl)c(Cl)c1,-10%,3%,8,-15%,-25%,3.2µM*
O=C(CSc1nnc2c(n1)[nH]c1ccccc12)NCc1ccco1,-9%,7%,?,-5%,30µM*,-4%
CN1C(=O)N(C)c2ccc(C=O)c3cccc1c23,0%,-3%,-5,-9%,-16%,-5%
Cc1ccccc1OCC(=O)Nc1nnc(S(=O)(=O)N2CCCCCC2)s1,/,/,/,-1%,/,10%
CC1=[N+](C)c2ccc3ccccc3c2C1(C)C,25µM*,-6%[46.1 µM],-5,?,-29%,45µM*
O=C(NCCCn1ccnc1)C(=O)Nc1ccccc1,-4%,3%,4,1%,30µM*,0%
CC[C@H](NC(=O)[C@H](CCCN=C(N)N)NC(=O)[C@H](Cc1c[nH]c2ccccc12)NC(=O)[C@@H](N)CS)C(=O)N[C@@H](CCCN=C(N)N)C(=O)N[C@@H](Cc1ccc(O)cc1)C(N)=O,/,/,/,/,/,40µM*
O=C(O)Cn1nc(-c2ccc(F)cc2)oc1=O,-10%,1%,-17,-7%,24µM*,?
CCOc1ccc(NC(=S)NCC(c2cccnc2)N2CCOCC2)cc1 (configuration not stated),12%,0%,2,-5%,27µM*,-15%
Cc1ccc(NC(=O)c2nc(S(=O)(=O)Cc3ccccc3C)ncc2Cl)cc1C,-11%,-3%,2,-1%,27µM*,?
CCOC(=O)C1(C)NC(c2ccccc2F)C2C(=O)N(c3cccc(C(C)=O)c3)C(=O)C21 (configuration not stated),2%,/,?,-8%,3.8µM*,25µM*
SMILES,WRN helicase inh,TCR activator,PI5P4K alpha inh,FEN1 inhibitor,PLK1 PBD inh,VDR inhibitor
CCOc1cc(Cl)c(S(=O)(=O)n2cc(C)nc2CC)cc1Cl,/,/,/,-19%,/,-4%
O=C(Cn1nc2c(cc1=O)CCCC2)NCc1ccc(Cl)cc1,/,/,/,18%,/,-5%
Oc1ccc(/C=N/NC(=S)Nc2cccnc2)c(O)c1O,10µM*,-1%,-96*,4.5µM*,6.7µM*,50µM*
CC1(C(=O)NS(=O)(=O)Cc2cccc(Cl)c2)CCN1C(=O)Cc1ccc(-c2ccccc2)cc1 (configuration not stated),2%,/,10,/,67µM*,/
COc1cc2c(ccc3cc(OC)c(OC)c(O)c32)cc1O,18µM*,-1%,-106*,22µM*,?,6%
CC(C(=O)Nc1ccccc1C(F)(F)F)n1nc(-c2ccccc2)c2c(c1=O)CCCC2 (configuration not stated),/,/,/,-13%,/,10%
Cc1cc(Cl)ccc1OCC(=O)Nc1cccc(-c2nc3ccccc3o2)c1,/,/,/,0%,/,/
CCn1c(C(=O)Nc2c(C)cccc2C)cc2sc(Cl)cc21,/,/,/,-14%,/,-3%
CC[C@H](C)[C@H](NC(=O)[C@H](C)NC(=O)[C@H](CC(N)=O)NC(=O)[C@H](CCCCN)NC(=O)[C@H](Cc1ccccc1)NC(=O)[C@H](CC(C)C)NC(=O)[C@@H](NC(=O)[C@@H](NC(=O)[C@H](CC(C)C)NC(=O)[C@@H]1CCCN1C(=O)[C@@H](NC(=O)[C@H](CCC(N)=O)NC(=O)[C@H](CO)NC(=O)[C@H](CCCCN)NC(=O)[C@H](CCC(=O)O)NC(=O)[C@H](CO)NC(=O)[C@@H](NC(=O)[C@H](CCSC)NC(=O)[C@H](Cc1ccccc1)NC(=O)CNC(=O)CNC(=O)[C@@H](N)Cc1ccc(O)cc1)[C@@H](C)O)[C@@H](C)O)C(C)C)[C@@H](C)O)C(=O)N[C@H](C(=O)N[C@@H](CCCCN)C(=O)N[C@@H](CC(N)=O)C(=O)N[C@@H](C)C(=O)N[C@@H](Cc1ccc(O)cc1)C(=O)N[C@@H](CCCCN)C(=O)N[C@@H](CCCCN)C(=O)NCC(=O)N[C@@H](CCC(=O)O)C(=O)O)[C@@H](C)CC,/,/,/,/,/,5%
COc1ccc(NC(=O)c2cc(-c3ccc(C)o3)nc3ccccc23)c(OC)c1,-4%,0%,-27,-19%,-12%,-6%
Cc1ccc(/C=C2\SC(=S)N(C3CCS(=O)(=O)C3)C2=O)o1 (configuration not stated),?,1%,-53*,?,19µM*,-12%
CCOC(=O)C1=C(O)/C(=C/c2ccccn2)SC1=Nc1ccc(Cl)cc1,-12%,2%[46.1 µM],13,-14%,3%,-18%
O=C1NC(=Nc2ccc(O)cc2)S/C1=C/c1ccco1,-10%,9%,?,-1%,-11%,5%
CC1=NOC(=O)/C1=C\c1ccc2c(c1)OCO2,-4%,-2%,-5,11%,2.4µM*,89µM*
CCN1CCN(CCCN(Cc2ccco2)C(=S)Nc2cc(Cl)ccc2C)CC1,-3%,1%,-5,4%,24µM*,-16%
CS(=O)(=O)N(CC(=O)NCc1ccc(Cl)cc1)C1CCCCC1,4%,1%[46.1 µM],?,2%,3µM*,-7%
COCCNC(=O)/C(C#N)=C/c1ccccc1Br,2%,1%,-63*,-1%,24µM*,-28%
CC(C)(C)n1ncc2c(=O)n(Cc3ccc(F)cc3)cnc21,/,/,/,13%,/,/
Cn1c(=O)c2c(-c3ccccc3Br)n(C(C)(C)C)cc2n(C)c1=O,/,/,/,10%,/,-2%

# Bioassay records as filed in PubChem BioAssay.
